Laboratory results taken from PubChem BioAssay AID651871 (Sanford-Burnham Center for Chemical Genomics, 2012).
Where “and” joins values, the source holds several entries; their conditions need not be identical. Identical values can stand only once.

Test system: HL-1
Assay: protection of cardiomyocytes from stress damage, SAR follow-up, cell-based, panel, H9c2 and HL-1, ATP luminescence, set 2 (AID 651871);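 further: cells exposed to stressor for 2 h before ATP readout; reference of the scale not given here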
Conditions: H9c2/HL-1 cardiomyocytes, 2-deoxyglucose stress, with 2-deoxyglucose; run 7, at 79 µM (top of the series)

Row | Structure (SMILES) | activity (protection/inhibition)
1 | COc1ccc2c(c1OC)C(=O)N1c3ccccc3C(=O)N(Cc3cccc(Cl)c3Cl)C21 (stereo not drawn) | 48.9% and 20.1% and -9.92%
2 | COc1ccc2nc(-c3cc(OC)c(OC)c(OC)c3)cc(C(=O)NCC(=O)Nc3ccc(C(C)=O)cc3)c2c1 | 38%
3 | CCOC(=O)c1cccc(NC(=O)CNC(=O)c2cc(-c3cc(OC)c(OC)c(OC)c3)nc3ccccc23)c1 | 54.3%
